Some test systems named below: NCI-H23 lung; NCI-H322M lung; HOP-62 NSCLC; NCI-H460 lung; HOP-92 NSCLC; NCI-H522 lung; A549/ATCC NSCLC; 786-0 renal; COLO 205 colon; DU-145 prostate.
What all share (test): NCI-60 one-dose screen, 48 h (100 = growth as untreated, 0 = no growth, -100 = all killed)
Settings in all cases: 10 µM unless noted

The structures appear in SMILES notation. This is part of a sample that, as a whole, favours compounds with a hit. Of some 83,000 tested, about 20% had one in any assay.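 Cells were grown in 96-well plates and exposed to the test compound at a single concentration for 48 hours; results are reported as percent growth, with values below 10 considered active.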 Values without a mark were called inactive. Active and inactive are the calls of the source.

With `O=c1oc2ccc(Br)cc2c(=O)n1-c1ccc(F)cc1F`, the growth is 4.93% (active) in the assay with NCI-H23 lung; 7.55% (active) in the assay on NCI-H322M lung; 6.8% (active) with HOP-62 NSCLC; 5.91% (active) in the assay on NCI-H460 lung; -24.4% (active) in the assay with HOP-92 NSCLC; -6.16% (active) in the assay on NCI-H522 lung. Also, the growth with A549/ATCC NSCLC is 6.77% (active); with 786-0 renal it was 4.39% (active); in the assay with COLO 205 colon, 85.5%; in the assay on DU-145 prostate, 18%.

On to `COc1ccc(Cn2cc(Cn3cc(C=C4C(=O)NC(=O)NC4=O)c4ccccc43)nn2)cc1`, for which the growth in the assay with NCI-H23 lung is 62.7%; in the assay with NCI-H322M lung, 90.1%; in the assay on HOP-62 NSCLC, 92.4%; in the assay on NCI-H460 lung, 48%; in the assay with HOP-92 NSCLC, 84.5%; in the assay on NCI-H522 lung, 89.9%. Besides, the growth with A549/ATCC NSCLC was 112%; in the assay on 786-0 renal it was 96.7%; in the assay on COLO 205 colon, 108%; with DU-145 prostate it was 92.1%.

Take `COc1ccc2sc(N(Cc3cccnc3)C(=O)c3ccc(C#N)cc3)nc2c1`: the growth in the assay with NCI-H23 lung was 96.3%; in the assay on NCI-H322M lung, 101%; in the assay with HOP-62 NSCLC, 94.4%; in the assay with NCI-H460 lung it was 101%; in the assay on HOP-92 NSCLC it was 60.7%; with NCI-H522 lung, 124%. Also, the growth was 81.9% with A549/ATCC NSCLC, 69.8% with 786-0 renal, 84% with COLO 205 colon and 93.5% with DU-145 prostate.

Turning to `N[C@@H](CC/[N+]([O-])=N/O)C(=O)O`, the growth in the assay on NCI-H23 lung was 97.2%; in the assay with NCI-H322M lung, 103%; with HOP-62 NSCLC, 101%; with NCI-H460 lung, 97.9%; with HOP-92 NSCLC it was 107%; in the assay on NCI-H522 lung, 95.7%. For the same molecule, the growth in the assay on A549/ATCC NSCLC was 102%; with 786-0 renal it was 104%; in the assay on COLO 205 colon it was 104%; in the assay on DU-145 prostate, 97.8%.

For the molecule `Clc1ccc(Nc2nnc(-c3ccc4c(c3)OCO4)o2)cc1`, the growth in the assay with NCI-H23 lung is 101%; with NCI-H322M lung, 98.9%; with HOP-62 NSCLC, 114%; with NCI-H460 lung, 103%; in the assay on HOP-92 NSCLC it was 99.8%; in the assay with NCI-H522 lung it was 80.9%. Besides, the growth with A549/ATCC NSCLC was 97.8%; in the assay with 786-0 renal, 97.9%; in the assay on COLO 205 colon it was 107%; in the assay on DU-145 prostate, 98.9%.

Turning to `COc1ccc(N)c(-c2cc3c(c4c2[nH]c2ccc(OC)cc24)CCCC3)c1`, the growth in the assay on NCI-H23 lung is 91.2%; with NCI-H322M lung, 71.5%; in the assay on HOP-62 NSCLC, 70.4%; with NCI-H460 lung, 83.1%; in the assay with HOP-92 NSCLC it was 72.2%; in the assay with NCI-H522 lung, 57.1%. Further, the growth in the assay with A549/ATCC NSCLC is 64.1%; in the assay with 786-0 renal it was 78.3%; with COLO 205 colon, 102%; in the assay on DU-145 prostate, 83.7%.

With `CCOc1cc2c(cc1OCC)C(c1cc(C)c(O)c(C)c1)NCC2` (stereo not given), the growth in the assay on NCI-H23 lung was 100%; in the assay on NCI-H322M lung it was 92.2%; with HOP-62 NSCLC, 107%; in the assay with NCI-H460 lung, 100%; in the assay with HOP-92 NSCLC it was 88.5%; in the assay with NCI-H522 lung, 91%. Moreover, the growth in the assay with A549/ATCC NSCLC was 95.5%; with 786-0 renal, 94.3%; in the assay on COLO 205 colon it was 106%; with DU-145 prostate, 111%.

On to `CCCCOCc1cc(CN2CCN(C)CC2)c(O)c2ncccc12`, for which the growth in the assay on NCI-H23 lung is 60%; with NCI-H322M lung it was 53.9%; in the assay on HOP-62 NSCLC, 32.9%; in the assay with NCI-H460 lung, 21.9%; in the assay on HOP-92 NSCLC, 57.9%; in the assay with NCI-H522 lung it was 24.9%. For the same molecule, the growth in the assay on A549/ATCC NSCLC was 35.9%; in the assay on 786-0 renal it was 38.1%; in the assay on COLO 205 colon, 85.4%; in the assay on DU-145 prostate, 63.9%.

Regarding `Cc1nn(-c2nc3ccccc3[nH]2)c2c1C(c1ccc(OCC(N)=O)cc1)CC(=O)N2` (stereo not given), the growth was 103% in the assay on NCI-H23 lung; 105% with NCI-H322M lung; 100% with HOP-62 NSCLC; 103% in the assay on NCI-H460 lung; 105% in the assay on HOP-92 NSCLC; 100% in the assay on NCI-H522 lung. The growth was 109% with A549/ATCC NSCLC, 104% in the assay with 786-0 renal, 117% in the assay with COLO 205 colon and 107% in the assay with DU-145 prostate.

On to `CCCCc1c(CCC)c(=N)c2ccccc2n1C`, for which the growth in the assay with NCI-H23 lung is 99.2%; in the assay on NCI-H322M lung, 85.3%; with HOP-62 NSCLC it was 78%; in the assay with NCI-H460 lung, 67.7%; in the assay with HOP-92 NSCLC, 48.2%; in the assay with NCI-H522 lung, 100%. Also, the growth with A549/ATCC NSCLC is 69.8%; in the assay with 786-0 renal it was 73.8%; with COLO 205 colon it was 70.5%; with DU-145 prostate it was 79.9%.

As to `Cc1ccc(C(=O)c2oc3ccc4c(C)cc(=O)oc4c3c2C)cc1`, the growth in the assay with NCI-H23 lung was 40.4%; in the assay with NCI-H322M lung, 63.1%; in the assay with HOP-62 NSCLC it was 61.3%; in the assay on NCI-H460 lung, 3.14% (active); in the assay with HOP-92 NSCLC, 9.32% (active); in the assay with NCI-H522 lung, 25.7%. For the same molecule, the growth is 14.8% with A549/ATCC NSCLC, 57.3% with 786-0 renal, -59.7% (active) with COLO 205 colon and 64.7% in the assay on DU-145 prostate.

For `CC1=NCC2NC(=O)NC(C)=C12` (stereo not given), the growth with NCI-H23 lung is 103%; in the assay with NCI-H322M lung, 94.7%; with HOP-62 NSCLC, 97.9%; in the assay with NCI-H460 lung, 101%; in the assay on HOP-92 NSCLC, 87.7%; in the assay on NCI-H522 lung it was 96.5%. Moreover, the growth in the assay with A549/ATCC NSCLC is 105%; in the assay with 786-0 renal, 96.9%; with COLO 205 colon it was 108%; in the assay on DU-145 prostate it was 104%.

`Clc1ccc(-c2nnc(COc3ccc(C4=NNC(c5ccco5)C4)cc3)o2)cc1` (stereo not given): the growth is 61.5% in the assay on NCI-H23 lung; 36.6% in the assay with NCI-H322M lung; 105% in the assay on HOP-62 NSCLC; 82.7% in the assay on NCI-H460 lung; 76.8% in the assay with HOP-92 NSCLC; 86.7% with NCI-H522 lung. The growth in the assay on A549/ATCC NSCLC was 45.6%; with 786-0 renal, 89.5%; with COLO 205 colon it was 105%; with DU-145 prostate, 94.8%.

As to `COc1ccc(-c2nocc2-c2cccs2)cc1`, the growth was 105% in the assay on NCI-H23 lung; 102% in the assay with NCI-H322M lung; 101% in the assay on HOP-62 NSCLC; 102% in the assay with NCI-H460 lung; 86.6% in the assay with HOP-92 NSCLC; 98.5% with NCI-H522 lung. Besides, the growth in the assay with A549/ATCC NSCLC was 99.3%; in the assay with 786-0 renal, 103%; in the assay with COLO 205 colon it was 115%; in the assay on DU-145 prostate, 107%.
